Assay [1] deals with Klebsiella pneumoniae. The following applies: Concentration 32 ug.mL-1;; ASSAY_TEST Inhibition of Bacterial Growth; detection method Absorption (OD600); MEDIA CAMHB; plate type 384well; NBS; CORNING #3640; time 18 hr.
The subject of assay [2] is Candida albicans. Particulars: Concentration 32 ug.mL-1; ASSAY_TEST Inhibition of Fungal Growth; detection method Absorption (OD530).
Assay [3] has as its system Cryptococcus neoformans. Particulars: Concentration 32 ug.mL-1; ASSAY_TEST Inhibition of Fungal Growth; detection method Resazurin; Absorption (OD600-OD570); plate type 384well; NBS; CORNING #3640. Background: Resazurin is reduced to fluorescent resorufin, in cell work by metabolically active cells.

Measured potencies and affinities stand elsewhere.

In general, Inhibition refers to the drop in the measured response relative to a control, in per cent. As for `CC(=O)c1cccc(NC(=O)Cn2c(=O)c3nnc(C(C)C)n3c3ccccc32)c1`, the Inhibition in assay [1] is reported as 4.91%; in assay [2] it was 5.31%; in assay [3], -19.11%.
As to `Cc1ccc(-c2cc3c4nn(CC(=O)Nc5cc(Cl)ccc5C)c(=O)n4ccn3n2)cc1C`, the Inhibition in assay [1] is 6%; in assay [2], 4.85%; in assay [3] it was -8.51%.
`O=C(Cn1nc2ccc(SC3CCCCC3)nn2c1=O)Nc1ccc(F)c(F)c1`: the Inhibition in assay [1] is reported as 13.05%; in assay [2], 13.65%; in assay [3], -16.79%.
Turning to `COc1ccc(-c2cc3c4nnc(CCC(=O)NCc5ccc(OC)c(OC)c5)n4ccn3n2)cc1`, the Inhibition in assay [1] was 12.53%; in assay [2], 2.24%; in assay [3] it was -11.61%.
`O=C(Cn1nc2c(Oc3ccccc3)nc3ccccc3n2c1=O)Nc1ccc2c(c1)OCO2`: the Inhibition in assay [1] was 4.55%; in assay [2], 16.43%; in assay [3] it was -9.27%.
Turning to `CCc1nnc2c(S(=O)(=O)N(Cc3cccc(Cl)c3)c3ccccc3)cccn12`, the Inhibition is -7.54% in assay [1], 2.13% in assay [2] and -7.64% in assay [3].
For the molecule `COc1ccccc1N1CCN(C(=O)CSc2nnc3c(=O)n(-c4ccc(F)cc4)ccn23)CC1`, the Inhibition is on record as 11.85% in assay [1], 1.66% in assay [2] and -8.01% in assay [3].
On the same counts, the results for `Cc1ccc(Sc2nccn3c(=O)n(CC(=O)Nc4c(C)cc(C)cc4C)nc23)c(C)c1` are 17.85%, -0.74% and -21.38%.
In the case of `COc1ccc(-c2cc3c4nnc(SCC(=O)Nc5cccc(Cl)c5C)n4ccn3n2)cc1`, the Inhibition is given as -3.16% in assay [1], 6.33% in assay [2] and -18.63% in assay [3].
Regarding `CSc1ccc(CNC(=O)Cn2nc3c(Oc4ccc(C)cc4)nccn3c2=O)cc1`, the Inhibition in assay [1] was -2.38%; in assay [2], 4.95%; in assay [3], -4.29%.

For the origin of these results see ChEMBL document CHEMBL4513146, “CO-ADD screening of Karazin Kharkiv National University (Ukraine) compounds”.
